The subject of assay [1] is XIP peptide (Xip251-270) binding. The experiment in a line: small-molecule binders of XIP peptide, primary screen, biochemical, small-molecule microarray, fluorescence 635/667 nm, 0.1 µg/mL protein (AID 1182). The note with it: fluorescent protein binding, 635 nm, higher = more signal, called active from +8 up or from −8 down.
The subject of assay [2] is XIP peptide (Xip251-270). The experiment in a line: small-molecule binders of XIP peptide, primary screen, biochemical, small-molecule microarray, fluorescence 635/667 nm, 0.5 µg/mL protein (AID 1183). The following applies: small-molecule microarray binding, fluorescence 635 nm; higher = more signal.
A short description of assay [3]: Plasmodium falciparum growth inhibition, primary screen, strain 3D7, DAPI fluorescence, 100 nL (AID 1184).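 Also: parasites grown inside human red blood cells in medium with human serum.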 The following applies: P. falciparum 3D7 growth, 3 d, higher = more signal.
The target of assay [4] is Homeobox protein Hox-A13 (Mus musculus) (UniProt Q62424). The experiment in a line: inhibitors of HoxA13-DNA binding, primary screen, biochemical, fluorescence polarization, labeled oligonucleotide (AID 1185). The following applies: 15 min, higher = more signal, called active from +8 up or from −8 down.
Chain of Homeobox protein Hox-A13 (Mus musculus) (Q62424 whole entry, looked up): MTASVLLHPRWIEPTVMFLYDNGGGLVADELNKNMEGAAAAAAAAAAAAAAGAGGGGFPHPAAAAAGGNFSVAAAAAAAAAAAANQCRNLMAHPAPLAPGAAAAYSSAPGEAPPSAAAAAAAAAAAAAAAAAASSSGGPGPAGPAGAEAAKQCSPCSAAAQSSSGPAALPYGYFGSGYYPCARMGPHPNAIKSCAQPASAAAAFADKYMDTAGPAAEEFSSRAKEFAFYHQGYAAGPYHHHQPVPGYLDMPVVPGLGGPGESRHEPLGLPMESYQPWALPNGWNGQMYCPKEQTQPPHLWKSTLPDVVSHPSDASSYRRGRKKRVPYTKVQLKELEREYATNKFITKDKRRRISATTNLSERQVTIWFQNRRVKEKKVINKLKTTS
Assay [5] can be described thus: inhibitors of hydroxyurea-induced Chk1 phosphorylation, primary screen, imaging, HeLa, phospho-Chk1 antibody, percent positive cells (AID 1186). The following applies: hydroxyurea-induced phospho-Chk1 immunofluorescence imaging, higher = more signal.
A short description of assay [6]: inhibitors of hydroxyurea-induced Chk1 phosphorylation, primary screen, imaging, HeLa, phospho-Chk1 nuclear intensity (AID 1187). The following applies: hydroxyurea-induced phospho-Chk1 immunofluorescence imaging, higher = more signal.

Data on 26 compounds can be found in PubChem BioAssay.

The structures appear in SMILES notation. Calls of active or inactive are those of the source. Unless noted, no rule for the calls is given here.

`C=C(CCCC)C(=O)CC[C@H](OC(C)=O)c1ccc(CO)o1`: the composite z-score in assay [1] is 0.35 (inactive); in assay [2] it was 0.0921. For the same compound, the z-score is -1.82 in assay [3], -3.62 (inactive) in assay [4], -0.059 (inactive) in assay [5] and -0.222 (inactive) in assay [6].

On to `O=C1C[C@@](C(=O)O)(c2ccc([N+](=O)[O-])cc2)[C@@H](c2ccc(CO)cc2I)N1C1CCCCC1`, for which the composite z-score in assay [1] is -0.183 (inactive); in assay [2], 0.553. For the same compound, the z-score in assay [3] is -2.01; in assay [4] it was -6.2 (inactive); in assay [5] it was -0.195 (inactive); in assay [6], 0.201 (inactive).

As for `O=C1OCC=C[C@H]2OC34C=CCN(c5ccc(Cl)cc5)C(=O)[C@H]3N(CCCO)C(=O)[C@@H]4[C@@H]12` (stereo partly specified), the composite z-score is 1.92 (inactive) in assay [1] and -0.501 in assay [2]. Also, the z-score in assay [3] is -1.39; in assay [4], -2.31 (inactive); in assay [5], -0.0921 (inactive); in assay [6], -0.389 (inactive).

For `O=C(NCCN1CCOCC1)[C@@H]1c2ccccc2C(=O)N(Cc2cc(F)cc(C(F)(F)F)c2)[C@H]1c1ccc(CO)cc1`, the composite z-score in assay [1] was 0.376 (inactive); in assay [2], 0.372. The z-score in assay [3] is 0.0111; in assay [4], -4.42 (inactive); in assay [5], -0.189 (inactive); in assay [6] it was -0.151 (inactive).

With `CN(C)CCCCCCNC(=O)[C@@H]1C[C@@H]2C(=O)N[C@@H](Cc3ccccc3)C(=O)N2[C@@H]1c1cccc(OCCO)c1`, the composite z-score is 2.15 (inactive) in assay [1] and 0.809 in assay [2]. In addition, the z-score in assay [3] was 0.526; in assay [4], -4.13 (inactive); in assay [5], 0.0258 (inactive); in assay [6], -0.024 (inactive).

With `O=C1O[C@@H](c2ccccc2)[C@@H](c2ccccc2)N2[C@@H](c3ccc(O)cc3)[C@]3(C(=O)Nc4ccc(C#CCCO)cc43)[C@@H](C(=O)N3CCCCCCC3)[C@H]12`, the composite z-score in assay [1] was 0.868 (inactive); in assay [2], 0.876. For the same compound, the z-score in assay [3] was -1.1; in assay [4], 1.7 (inactive); in assay [5], -0.149 (inactive); in assay [6], -0.56 (inactive).

With `CC(C)C(O)C1C=CC2C(=O)N(C)C(=O)C2N1N1CCCCC1` (stereo unspecified), the composite z-score in assay [1] is -0.335 (inactive); in assay [2], 0.855. For the same compound, the z-score in assay [3] was 0.998; in assay [4] it was -4.51 (inactive); in assay [5] it was 0.604 (inactive); in assay [6], 0.171 (inactive).

With `C[N+](C)(C)CCCC[C@@H]1NC(=O)[C@@H]2C[C@H](C(=O)NCCCCCCNC(=O)CS)[C@H](c3cccc(OCCO)c3)N2C1=O`, the composite z-score in assay [1] is 0.339 (inactive); in assay [2] it was 0.623. Moreover, the z-score in assay [3] was -0.198; in assay [4], -3.62 (inactive); in assay [5] it was -0.38 (inactive); in assay [6], -0.386 (inactive).

Consider `COc1ccc([Si](C)(C)[C@H]2[C@H](CC(=O)N3CCC[C@H]3CO)O[C@@]3(C(=O)N(Cc4cccc(N5CCC5=O)c4)c4ccccc43)[C@@H]2C)cc1`, for which the composite z-score is 0.185 (inactive) in assay [1] and 0.543 in assay [2]. Besides, the z-score is -2.04 in assay [3], -3.58 (inactive) in assay [4], 0.307 (inactive) in assay [5] and 0.429 (inactive) in assay [6].

For `CN1C(=O)C2C(C1=O)C1C=C(c3ccc(CO)cc3)C2C(C2CC2)N1Cc1cc2c(cc1Br)OCO2` (stereo unspecified), the values for the composite z-score in assay [1] and in assay [2] were 2.71 (inactive) and 0.832, respectively. In addition, the z-score in assay [3] is -2.16; in assay [4], -4.5 (inactive); in assay [5], -0.369 (inactive); in assay [6], -0.327 (inactive).

As for `C=C(C(=O)CC[C@@H](OC(=O)c1cccnc1)c1ccc(OCCO)cc1)C(C)C`, the composite z-score in assay [1] is 1.15 (inactive); in assay [2] it was 0.611. For the same compound, the z-score in assay [3] was -0.496; in assay [4], -3.94 (inactive); in assay [5], 1.38 (inactive); in assay [6], 1.36 (inactive).

With `Cc1ccc(F)cc1S(=O)(=O)N[C@@H]1CCN(Cc2ccc(C(F)(F)F)cc2)C1`, the composite z-score in assay [1] is 0.0254 (inactive); in assay [2] it was -0.496. Further, the z-score is -0.433 in assay [3], -5.99 (inactive) in assay [4], -0.619 (inactive) in assay [5] and -0.441 (inactive) in assay [6].

In the case of `O=C1OCCC/C=C\[C@H]2OC34C=CCN(Cn5nnc6ccccc65)C(=O)[C@H]3N(CCCO)C(=O)[C@@H]4C12` (stereo partly specified), the figures for the composite z-score in assay [1] and in assay [2] were -0.021 (inactive) and 0.652, respectively. Moreover, the z-score was -0.0008 in assay [3], -4.13 (inactive) in assay [4], 0.472 (inactive) in assay [5] and -0.103 (inactive) in assay [6].

In the case of `C=CCNC(=O)[C@H]1[C@@H]2C(=O)O[C@@H](c3ccccc3)[C@@H](c3ccccc3)N2[C@@H](c2ccc(OCCO)cc2)[C@]12C(=O)N(C(=O)OCCOC)c1ccc(C#CC3(O)CCCCCC3)cc12`, the composite z-score was 0.404 (inactive) in assay [1] and 0.735 in assay [2]. Besides, the z-score in assay [3] was -1.91; in assay [4], -0.675 (inactive); in assay [5], -0.124 (inactive); in assay [6], -0.0954 (inactive).

`O=C1c2ccccc2[C@@]2(Cc3ccccc3N(Cc3ccccc3)C2=O)[C@H](c2ccc(CO)cc2)N1Cc1ccccc1C(F)(F)F`: the composite z-score in assay [1] is 3.2 (inactive); in assay [2], 0.878. Further, the z-score in assay [3] is -0.275; in assay [4], -2.79 (inactive); in assay [5] it was -0.21 (inactive); in assay [6], -0.154 (inactive).

For `NC(=O)[C@]1(Cc2ccccc2)N=C(c2ccc(OCCCO)cc2)O[C@@H]1c1ccccc1`, the results for the composite z-score in assay [1] and in assay [2] were -0.0696 (inactive) and 0.0178, respectively. In addition, the z-score is -2.04 in assay [3], -5.25 (inactive) in assay [4], -0.0614 (inactive) in assay [5] and -0.209 (inactive) in assay [6].

Turning to `CN1C(=O)C2C=CC(C(O)C(c3ccccc3)c3ccccc3)N(Nc3ccccc3)C2C1=O` (stereo unspecified), the composite z-score in assay [1] is 0.0848 (inactive); in assay [2], 0.68. For the same compound, the z-score was 0.608 in assay [3], -4.01 (inactive) in assay [4], 0.535 (inactive) in assay [5] and -0.0171 (inactive) in assay [6].

For `CCCNC(=O)[C@@]1(C)c2ccccc2C(=O)N(Cc2cc(F)cc(C(F)(F)F)c2)[C@H]1c1ccc(CO)cc1`, the values for the composite z-score in assay [1] and in assay [2] were 1.33 (inactive) and 0.718, respectively. The z-score is -0.8 in assay [3], -3.51 (inactive) in assay [4], 0.309 (inactive) in assay [5] and 0.226 (inactive) in assay [6].

In the case of `C=C(CCCC)/C(=C/C[C@@H](OC(=O)c1ccncc1)c1ccc(CO)o1)c1cc(C(=O)OC)ccc1OC`, the composite z-score was 0.611 (inactive) in assay [1] and 0.83 in assay [2]. Besides, the z-score is -0.519 in assay [3], -3.68 (inactive) in assay [4], -0.762 (inactive) in assay [5] and -1.65 (inactive) in assay [6].

Take `C=CC[C@@]1(C(=O)NCCN2CCOCC2)N=C(c2ccc(OCCCO)cc2)O[C@@H]1c1ccccc1CN=[N+]=[N-]`: the composite z-score was 1.21 (inactive) in assay [1] and 0.818 in assay [2]. Also, the z-score was -2.13 in assay [3], -1.05 (inactive) in assay [4], -0.336 (inactive) in assay [5] and -0.254 (inactive) in assay [6].

As for `COCCOC(=O)N1C(=O)[C@@]2(c3cc(C#CCC(C(=O)OC)C(=O)OC)ccc31)[C@H](c1ccc(OCCO)cc1)N1[C@H](c3ccccc3)[C@H](c3ccccc3)OC(=O)[C@H]1[C@@H]2C(=O)NC[C@H](O)c1ccccc1`, the values for the composite z-score in assay [1] and in assay [2] were 0.234 (inactive) and 0.851, respectively. Besides, the z-score in assay [3] was -2.16; in assay [4] it was 0.738 (inactive); in assay [5], -0.411 (inactive); in assay [6], -0.397 (inactive).

Take `O=C1C2C=CC(C(O)C3CC=CCC3)N(n3cnnc3)C2C(=O)N1Cc1ccccc1` (stereo unspecified): the composite z-score in assay [1] was 0.887 (inactive); in assay [2], -0.0517. Besides, the z-score was 0.017 in assay [3], -3.36 (inactive) in assay [4], 0.518 (inactive) in assay [5] and -0.603 (inactive) in assay [6].

For the compound `CC(=O)NCCCC[C@@H]1NC(=O)[C@@H]2C[C@H](C(=O)NCc3ccc(F)cc3)[C@H](c3ccc(O)cc3)N2C1=O`, the results for the composite z-score in assay [1] and in assay [2] were 1.64 (inactive) and 1.01, respectively. Further, the z-score in assay [3] is -0.448; in assay [4], -1.2 (inactive); in assay [5], 0.0701 (inactive); in assay [6], 0.0917 (inactive).

With `C=CCNC(=O)[C@@H]1[C@H]2C(=O)O[C@H](c3ccccc3)[C@H](c3ccccc3)N2[C@H](c2ccccc2OCCO)[C@@]12C(=O)N(C(=O)OCCOC)c1ccc(C#CCC(C(=O)OC)C(=O)OC)cc12`, the composite z-score in assay [1] is 2.28 (inactive); in assay [2] it was 0.878. The z-score was -2.14 in assay [3], -0.757 (inactive) in assay [4], 0.071 (inactive) in assay [5] and 0.361 (inactive) in assay [6].

For `COC(=O)[C@@]1(Cc2ccc(F)cc2)[C@H]2c3cc(C(=O)N4CCCC4)n(Cc4ccc(Cl)c(C(F)(F)F)c4)c3C[C@H]2CN1C(=O)c1ccccc1`, the composite z-score is 0.15 (inactive) in assay [1] and 0.625 in assay [2]. Besides, the z-score was -1.45 in assay [3], -2.22 (inactive) in assay [4], 0.612 (inactive) in assay [5] and -0.126 (inactive) in assay [6].

As for `CN(C)CCCCNC(=O)[C@@H]1C[C@@H]2C(=O)N[C@@H](CCCCN)C(=O)N2[C@@H]1c1cccc(OCCO)c1`, the composite z-score in assay [1] is 0.388 (inactive); in assay [2], 0.566. The z-score in assay [3] is -0.114; in assay [4], -3.47 (inactive); in assay [5] it was -0.833 (inactive); in assay [6] it was -0.838 (inactive).
